# Reference: PubChem BioAssay AID651804 (National Center for Advancing Translational Sciences (NCATS), 2012)
# About 20 (2%) of roughly 1,200 compounds were called active. Another 23% or so got no clear call; they are omitted. Calls follow the shape of the dose curve; as a rule, active = well fitted inhibition curve with a large enough effect; inconclusive = small, poorly fitted or top-dose-only effect; inactive = no such curve, though single readings can be large or run the other way. The sample as a whole holds a higher share of actives than the screen did.
# Target: Transcriptional regulator ERG (Homo sapiens) (UniProt P11308)
# Experiment: qHTS for Small Molecule Inhibitors of the ERG Ets/DNA interaction: HTRF assay against cherry picks
# Conditions: His-ERG Ets domain with biotin-DNA; series mostly up to 154 µM; activity change, negative = inhibition: at the top concentration
# Text: The Ets family of proteins is a family of ~30 conserved transcription factors defined by the presence of an ~85 amino acid domain referred to as the Ets domain, which mediates sequence-specific DNA binding to a core DNA element GGAA/T.The Ets family member ERG has been linked to several neoplasms. […] More extensive studies of the effects of over-expression of ERG in prostate cells have recently been carried out and have shown that over-expression of ERG results in increased invasion. […] We will carry out a high throughout screen to identify inhibitors of the interaction between ERG and DNA using a fluorescence polarization (FP) assay with a His-tagged ERG Ets domain and fluorescently-labeled DNA probes to develop small molecule inhibitors of this interaction as probes to test this hypothesis and lay the groundwork for the development of targeted therapies against ERG. This is the counterscreen against the cherry picks. NIH Molecular Libraries Probe Production Network [MLPCN] NIH Chemical Genomics Center [NCGC] Grant: NS066464 PI Name: John Bushweller, University of Virgina
# 2 ul of protein solution (200 nM ERG domain in 300mM KCl, 50mM Tris-HCl, 1mM EDTA, 1mM DTT, pH 7.5); 20 nl Control plate and compound library plate; 2 ul of 200 nM biotin-DNA; incubate for 10 min at RT; 1 ul of anti-His antibody conjugated to the long-life fluorescent cryptate donner […] (5ng/ul) and streptavidin conjugated to the acceptor compound […] (0.2 ng/ul) mix; incubate 10 min and measure FRET (Excitation = 320 nm, Emission = 615, 665 nm).
# Potency is read from the fitted curve at half-maximal effect.
# Chain of Transcriptional regulator ERG (Homo sapiens) (P11308 whole entry, looked up): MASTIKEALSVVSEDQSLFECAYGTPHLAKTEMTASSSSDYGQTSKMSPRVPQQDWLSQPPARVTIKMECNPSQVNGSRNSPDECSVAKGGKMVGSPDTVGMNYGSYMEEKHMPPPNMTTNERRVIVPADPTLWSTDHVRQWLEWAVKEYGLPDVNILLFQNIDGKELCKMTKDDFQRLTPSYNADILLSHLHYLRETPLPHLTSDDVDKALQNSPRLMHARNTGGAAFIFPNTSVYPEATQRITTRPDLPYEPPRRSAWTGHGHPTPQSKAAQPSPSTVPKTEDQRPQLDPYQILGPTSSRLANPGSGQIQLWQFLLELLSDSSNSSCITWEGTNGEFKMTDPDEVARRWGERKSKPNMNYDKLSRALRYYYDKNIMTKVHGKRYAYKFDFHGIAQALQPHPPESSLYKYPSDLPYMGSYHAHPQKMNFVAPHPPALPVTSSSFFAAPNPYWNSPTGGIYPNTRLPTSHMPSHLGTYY
SMILES,Potency,"activity change, negative = inhibition"
C[N+]1(C)[C@@H]2CC[C@H]1CC(OC(=O)C(CO)c1ccccc1)C2 (stereo not given in full),–,-26.6% (inactive)
CN1[C@@H]2CCC[C@H]1CC(=O)C2,–,-23.7% (inactive)
CC(=O)C1(c2ccccc2)CCN(C(=O)C2CCC(=O)N(CCc3cccc(F)c3)C2)CC1 (stereo not given),–,-19.4% (inactive)
Nc1ccc2nonc2c1[N+](=O)[O-],50.1 µM (active),–
C=C1C2C[C@@]3([C@@H]1O)[C@@H](C[C@@H]2O)[C@@]12C4[C@@H]3C[C@@H]1[C@@](C)(CC[C@@H]2O)CN4CC,–,-25.6% (inactive)
